# Reference: PubChem BioAssay AID651820 (National Center for Advancing Translational Sciences (NCATS), 2012)
# About 12,000 (3.5%) of roughly 340,000 compounds were called active. About 18% were inconclusive and are not listed. Only a selection was taken, and actives are over-represented in it overall. Unmarked numbers belong to inactive results. The call rests on the fitted dose curve; in most records, active means well fitted inhibition curve with a large enough effect; inconclusive means small, poorly fitted or top-dose-only effect, or another doubt; inactive means no such curve, though single readings can be large or run the other way.
# Experiment: qHTS Assay for Inhibitors of Hepatitis C Virus (HCV)
# Conditions: Huh7.5.1 HCVcc-Cre infection, luciferase reporter, 44 h; series mostly up to 41.8 µM; activity change, negative = inhibition: at the top concentration
# Method in brief: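 Whole-lifecycle infectious HCVcc-Cre system; cells 1,000/well, compound then virus (~0.5 moi) added 4 h after plating, 44 h culture. Luciferase read 15 sec following 15 min substrate incubation, room temp.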
# On the % scale 0 is the no-effect control and ±100 the full control effect; potency means the concentration at half of the fitted maximal effect.
SMILES,"activity change, negative = inhibition [%]",Potency
Cc1ccccc1CSCCNC(=O)c1ccc(Cl)c(S(=O)(=O)N2CCOCC2)c1,–,11.2 µM (active)
Cc1ccc(CSc2ccc(S(=O)(=O)N3CCCCC3)cn2)cc1,-5.06,–
C/[N+]([O-])=C\c1ccc([N+](=O)[O-])o1,-3.61,–
NC(=O)c1ccc(N2CCCC2)nc1,19,–
O=C(NC(=S)Nc1ccc(Br)cc1F)C1CCCCC1,18.5,–
O=C(NN=Cc1ccc([N+](=O)[O-])cc1)C1CC1,-21.8,–
CN(C)c1cc[n+](Cc2ccccc2)cc1,–,0.891 µM (active)
CCCCN1C(N)=NC[C@@H]1CC1CCCCC1,17,–
Cc1c(-c2cccc(Cl)c2)nc2ccccc2c1C(=O)OCC(=O)N(C)C1CCS(=O)(=O)C1 (centres undefined),–,3.55 µM (active)
CC(=O)N1CCCc2cc(S(=O)(=O)N3CCCC(C(=O)N4CCN(c5cccc(Cl)c5)CC4)C3)ccc21 (centres undefined),–,3.16 µM (active)
Cc1cc(C)cc(C(=O)NCCN2CCOCC2)c1,25.1,–
CCCCOc1ccc(C(=O)NCC(=O)OCC(=O)c2c(N)n(C)c(=O)n(C)c2=O)cc1,8,–
COc1cccc(CCNC(=O)COc2cccc3c2OC(C)(C)C3)c1,-22,–
Cc1ccc(C(=O)NCC(c2cccs2)N(C)C)cc1S(=O)(=O)N1CCOCC1 (centres undefined),0.639,–
CSc1ccccc1C(=O)OCC(=O)N1CCN(C(C)=O)CC1,5.57,–
Cc1ccc(Oc2cnn(-c3ccccc3)c(=O)c2Br)cc1,10.5,–
COc1ccc(C(=O)NCc2ccc(Cl)cc2)cc1S(=O)(=O)N1CCCC1,7.82,–
CCOC(=O)c1ccc(-n2c(C)nc3c(cnn3-c3ccccc3C)c2=O)cc1,-2.88,–
CCOc1ccc(N2C(=O)CSC2=NC#N)cc1,10.2,–
Cc1ccc(S(=O)(=O)Nc2ccc(F)c(S(=O)(=O)N3CCOCC3)c2)cc1,12.7,–
Cc1ccc(OCC(O)CN2CCN(CC(O)COc3ccc(C)cc3Cl)CC2)c(Cl)c1 (centres undefined),–,25.1 µM (active)
Cc1cc(C)cc(-c2nnc(SCC(=O)NC3CC3)o2)c1,0.418,–
Cc1ccnc(SCCn2c(Br)nc3c2c(=O)[nH]c(=O)n3C)n1,-9.01,–
c1ccc(CCc2ccccn2)cc1,21.4,–
CCCC(=O)N1CCN(c2nnc(-c3ccc(C)cc3)c3ccccc23)CC1,–,12.6 µM (active)

SMILES,"activity change, negative = inhibition [%]",Potency
CC(C)(C)OC(=O)N[C@H](C(=O)OC(C)(C)C)c1ccc(Br)cc1,-6.12,–
CCN(CC)S(=O)(=O)c1ccc2nc(CSc3nnnn3-c3ccc(O)cc3)[nH]c2c1,-16.9,–
Cc1cc(C)c(C)c(S(=O)(=O)N2CCN(C(=O)c3ccc4c(=O)n5c(nc4c3)CCC5)CC2)c1C,-7.77,–
CCOc1ccc(-c2cc(C)[n+](CCN(CC)CC)c(-c3ccc(OCC)cc3)c2)cc1,–,11.2 µM (active)
CN1CCc2ccccc2C1Cc1ccccc1NC(=O)c1sc2ccccc2c1Cl (centres undefined),–,14.1 µM (active)
COc1cccc(CC2(CO)CCCN(Cc3ccc(OC(F)F)cc3)C2)c1 (centres undefined),-16,–
COc1ccc(S(=O)(=O)NC(C)C(=O)N2CCCCCC2)cc1 (centres undefined),4.24,–
CCCNS(=O)(=O)c1ccc(CCC(=O)N2CCCC2)cc1,-7.28,–
NC(=O)C1(N2CCCC2)CCN(Cc2ccccc2)CC1,19.9,–
Cc1csc(=O)n1CC(=O)OCC(=O)N(CC(C)C)c1c(N)n(Cc2ccccc2)c(=O)[nH]c1=O,0.0195,–
CC(C)(C)OC(=O)N1CCC(C(=O)Nc2cccc(C(=O)NCCc3ccccc3)c2)CC1,–,8.91 µM (active)
CCOC(=O)C1CCCN(C(=O)/C=C/c2ccc(OC)cc2)C1 (centres undefined),5,–
O=[N+]([O-])c1ncc(Br)cc1Nc1ccccc1,11.3,–
CCOc1ccccc1Nc1nnc(SCC(=O)NCC2CCCO2)s1 (centres undefined),-2.14,–
COC(C/C=C/C(=O)[C@@H](C)OCc1ccccc1)OC,-1.38,–
O=C(Nc1ccc2sc3ccccc3c(=O)c2c1)c1ccccc1Cl,–,3.55 µM (active)
COc1ccc(N2CCN(C(=O)CCNC(=O)c3ccc(Br)cc3)CC2)cc1,-26.5,–
COc1ccc(OC)c(/C=N/NC(=O)c2ccc[n+](CC(=O)c3ccccc3)c2)c1,-14.2,–
O=C1C(=O)N(c2ccccc2)C(c2ccccc2)C1c1ccccc1 (centres undefined),-16.7,–
CCC1CCCCN1CCCNC(=O)Cn1nc(-c2ccccc2)ccc1=O (centres undefined),5.92,–
CC[C@]1(C(=O)OC)[C@H]2C(=O)N(C)C(=O)[C@H]2[C@H]2CN(C)C(=NCc3ccccc3)N21,3.22,–
CCOC(=O)c1c(-c2ccccc2)oc2ccc(OCC(N)=O)cc12,–,10 µM (active)
CC(OC(=O)/C=C/c1ccccc1)C(=O)Nc1ccc(C(N)=O)cc1 (centres undefined),17.8,–
CCNC(=O)c1c(O)c2cccc3c2n(c1=O)CC3,11.3,–
